# Assay results: PubChem BioAssay
# Measured potencies and affinities stand elsewhere. Inconclusive results are not listed. Calls of active or inactive are those of the source. Unless noted, no rule for the calls is given here.
# Test: cytotoxicity in PAX8-dependent RMG-1 cells, dose response, cell-based, cherry-pick (AID 687029;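 active = signal drop whose fitted half-maximal concentration is at most twice the top valid dose, in every test run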;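 also: cells exposed to compound for 96 hours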)
# Conditions: RMG-1 viability, CellTiterGlo ATP luminescence, 96 h; series mostly up to 35 µM; activity change, negative = inhibition: at the top concentration
row,Compound,"activity change, negative = inhibition"
1,O=C(CCS(=O)(=O)c1ccc(Cl)cc1)Nc1nc(-c2ccncc2)cs1,24.7% (inactive)
2,N#C[C@@H]1[C@H](c2ccc(C#Cc3ccc(F)cc3)cc2)[C@@H](CO)N1C(=O)Nc1ccc(F)cc1,16.2% (inactive)
3,CCOC(=O)N1CCC(NC(=O)c2ccc3c(c2)N=C(C)c2c(C)ccc(C)c2S3)CC1,24.9% (inactive)
4,COc1cc(-c2c(-c3cc(OC)c(OC)c(OC)c3)noc2C)ccc1F,1.56% [at 16 µM] (inactive)
5,COc1cc2c(c(OC)c1OC)-c1ccc(OC)c(=O)cc1[C@@H](NC(C)=O)CC2,14.5% (inactive)
6,CCCc1ccc(C(=O)O/N=C(\N)c2ccccn2)cc1,11.5% (inactive)
7,O=C(C1CC1)N1C[C@@H]2N[C@H](C1)C2c1ccc(-c2ccccc2F)cc1 (stereo not given in full),24% (inactive)
8,O=C(c1ccc(Br)cc1)c1cc([N+](=O)[O-])ccc1N1CCCCC1,33.8% (inactive)
9,COc1cc2c(c(OC)c1OC)-c1ccc(SC)c(=O)cc1C(NC=O)CC2 (stereo not given),36.1% (inactive)
10,O=c1[nH]nnc2c1ncn2C1OC(CO)C(O)C1O (stereo not given),37.2% (inactive)
11,COc1cc(C2C(C#N)=C(N)Oc3cc4c(cc32)OCO4)cc(OC)c1OC (stereo not given),45.1% (inactive)
12,Cc1cc(C)c2nc(SCC(=O)N3CC(=O)Nc4ccccc43)c(C#N)cc2c1,44.4% (inactive)
13,CCN(CC)S(=O)(=O)c1cccc(NC(=O)Nc2cccc(C(F)(F)F)c2)c1,-5.09% (inactive)
14,CC(=O)c1cc(NC(=O)c2cccc(C(F)(F)F)c2)c(=O)oc1C,5.38% (inactive)
15,O=C(C[C@@H]1C[C@H]2c3cc(NS(=O)(=O)c4ccc(F)cc4)ccc3O[C@H]2[C@H](CO)O1)NCc1ccc(-c2ccccc2)cc1,7.58% (inactive)
16,COc1ccc(-n2ncc(Cl)c(Cl)c2=O)cc1,32% (inactive)
17,O=C(COc1ccccc1-c1ccccc1)N/N=C/c1ccc2ccccc2c1,7.99% (inactive)
18,COc1ccc(-c2csc(NC(=O)c3ccccc3NS(=O)(=O)c3ccc(F)c(F)c3)n2)cc1,21.1% (inactive)
19,O=C(Nc1cccc(C(F)(F)F)c1)Nc1ccc(N2CCCC2)c(S(=O)(=O)Nc2ccccc2Cl)c1,4.73% (inactive)
20,O=C(CCCN1C(=O)/C(=C/c2cccc(Br)c2)SC1=S)Nc1ccccn1,25.9% (inactive)
21,CC(=O)Nc1ccc(-c2ccnc3c2CC(C(=O)NCc2ccccc2)O3)cc1 (stereo not given),29.5% (inactive)
22,CCOc1ccc(C(=O)c2cc([N+](=O)[O-])ccc2N2CCOCC2)cc1,22.6% (inactive)
23,CC(=O)Nc1ccc(Sc2ccc([N+](=O)[O-])o2)cc1,18% (inactive)
24,Cc1cccc(/C=C(\c2nc3ccccc3[nH]2)S(=O)(=O)c2ccccc2)c1,32.9% (inactive)
25,COC(=O)[C@H]1[C@@H](O)[C@@]2(O)c3c(OC)cc(OC)cc3O[C@@]2(c2ccc(OC)cc2)[C@@H]1c1ccc(F)cc1,12.9% (inactive)

# Test: non-specific cell cytotoxicity, dose response, cytotoxicity control for PAX8 inhibitor project, plate reader, dry powder samples (AID 743021)
# Conditions: cell line, non-specific cytotoxicity counter-screen; series mostly up to 35 µM; activity change, negative = cytotoxicity: at the top concentration
Compound,"activity change, negative = cytotoxicity",outcome
Oc1c(Cl)cc(CN2CCOCC2)c2cccnc12,-3.1% (inactive),–
CCOC(=O)c1ccc(NC(=O)Cn2ncc(Cl)c(Cl)c2=O)cc1,-5.16% (inactive),–
Oc1ccc(C[C@H]2CNC(=S)N2CC2CCCN2C[C@H](Cc2ccc(O)cc2)N2C[C@H](Cc3ccc(O)cc3)N(CC3CCCCCC3)C2=S)cc1 (stereo not given in full),-1.14% (inactive),–
O=c1[nH]c(-c2ccccn2)nc2sc(-c3ccccc3)cc12,30.4% (inactive),–
O=C(NN=Cc1c(O)ccc2ccccc12)c1ccncc1,0.631% (inactive),–
CN(/N=C/c1ccc(O)cc1O)c1nc(-c2ccccc2)cc(-c2ccccc2)n1,-0.211% (inactive),–
COc1ccc(/C=C/C(=O)c2cc(F)ccc2OC(=O)c2ccccc2C)cc1OC,–,inactive
Cc1ccc(/C=N/NC(=O)COc2ccccc2-c2ccccc2)cc1,-18% (inactive),–
Cn1nnnc1Sc1ncnc2scc(-c3ccsc3)c12,17.2% (inactive),–
CN1CCc2c(sc(NC(=O)c3ccc([N+](=O)[O-])o3)c2C(N)=O)C1,83.8% (inactive),–
O=C(Nc1ccc(N2CCN(C(=O)c3cccs3)CC2)cc1)c1ccc([N+](=O)[O-])o1,-3.58% (inactive),–
O=C(CCl)Nc1cc2[nH]c(=O)[nH]c2cc1Br,24.3% (inactive),–
OC[C@H]1O[C@@H](n2cnc3c(NCc4ccco4)ncnc32)[C@H](O)[C@@H]1O,18.5% (inactive),–
COc1cc(CNc2ncnc3c2ncn3[C@H]2CN(Cc3ccc(-c4ccccc4)cc3)C[C@@H](CO)O2)cc(OC)c1OC,27.9% (inactive),–
COc1cccc2c1C(=O)c1c(O)c3c(c(O)c1C2=O)C[C@@](O)(C(=O)CO)C[C@@H]3O[C@H]1C[C@H](N)[C@H](O)[C@H](C)O1,22.1% [at 16 µM] (inactive),–
O=C(CCS(=O)(=O)c1ccc(Cl)cc1)Nc1nc(-c2ccncc2)cs1,17.8% (inactive),–
N#C[C@@H]1[C@H](c2ccc(C#Cc3ccc(F)cc3)cc2)[C@@H](CO)N1C(=O)Nc1ccc(F)cc1,-37.7% (inactive),–
CCOC(=O)N1CCC(NC(=O)c2ccc3c(c2)N=C(C)c2c(C)ccc(C)c2S3)CC1,6.1% (inactive),–
COc1cc(-c2c(-c3cc(OC)c(OC)c(OC)c3)noc2C)ccc1F,-1.45% (inactive),–
COc1cc2c(c(OC)c1OC)-c1ccc(OC)c(=O)cc1[C@@H](NC(C)=O)CC2,22.1% (inactive),–

Compound,"activity change, negative = cytotoxicity",outcome
CCCc1ccc(C(=O)O/N=C(\N)c2ccccn2)cc1,-28.7% (inactive),–
O=C(C1CC1)N1C[C@@H]2N[C@H](C1)C2c1ccc(-c2ccccc2F)cc1 (stereo not given in full),-11.1% (inactive),–
O=C(c1ccc(Br)cc1)c1cc([N+](=O)[O-])ccc1N1CCCCC1,3.43% (inactive),–
COc1cc2c(c(OC)c1OC)-c1ccc(SC)c(=O)cc1C(NC=O)CC2 (stereo not given),-12.1% (inactive),–
O=c1[nH]nnc2c1ncn2C1OC(CO)C(O)C1O (stereo not given),7.07% (inactive),–
COc1cc(C2C(C#N)=C(N)Oc3cc4c(cc32)OCO4)cc(OC)c1OC (stereo not given),25.2% (inactive),–
Cc1cc(C)c2nc(SCC(=O)N3CC(=O)Nc4ccccc43)c(C#N)cc2c1,4.54% (inactive),–
CCN(CC)S(=O)(=O)c1cccc(NC(=O)Nc2cccc(C(F)(F)F)c2)c1,-13.8% (inactive),–
CC(=O)c1cc(NC(=O)c2cccc(C(F)(F)F)c2)c(=O)oc1C,0.864% (inactive),–
O=C(C[C@@H]1C[C@H]2c3cc(NS(=O)(=O)c4ccc(F)cc4)ccc3O[C@H]2[C@H](CO)O1)NCc1ccc(-c2ccccc2)cc1,-18.1% (inactive),–
COc1ccc(-n2ncc(Cl)c(Cl)c2=O)cc1,-25.3% (inactive),–
O=C(COc1ccccc1-c1ccccc1)N/N=C/c1ccc2ccccc2c1,14% (inactive),–
COc1ccc(-c2csc(NC(=O)c3ccccc3NS(=O)(=O)c3ccc(F)c(F)c3)n2)cc1,-21.2% (inactive),–
O=C(Nc1cccc(C(F)(F)F)c1)Nc1ccc(N2CCCC2)c(S(=O)(=O)Nc2ccccc2Cl)c1,0.386% (inactive),–
O=C(CCCN1C(=O)/C(=C/c2cccc(Br)c2)SC1=S)Nc1ccccn1,8.35% (inactive),–
CC(=O)Nc1ccc(-c2ccnc3c2CC(C(=O)NCc2ccccc2)O3)cc1 (stereo not given),11.3% (inactive),–
CCOc1ccc(C(=O)c2cc([N+](=O)[O-])ccc2N2CCOCC2)cc1,-0.2% (inactive),–
CC(=O)Nc1ccc(Sc2ccc([N+](=O)[O-])o2)cc1,29.4% (inactive),–
Cc1cccc(/C=C(\c2nc3ccccc3[nH]2)S(=O)(=O)c2ccccc2)c1,51.2% (inactive),–
COC(=O)[C@H]1[C@@H](O)[C@@]2(O)c3c(OC)cc(OC)cc3O[C@@]2(c2ccc(OC)cc2)[C@@H]1c1ccc(F)cc1,-18.6% (inactive),–
